ChEMBL document CHEMBL3988442, “University of Dundee, Small-Polar-MMV Screening Library” (2021)
Hit rate of the full screen: of about 38,000 compounds, about 1,200 (3.2%) showed an effect of 50% or more. The median lay at about -58%. This excerpt belongs to a sample that is enriched for strong results.

The compounds below were run on Plasmodium falciparum (assay: Calibr Malaria Delayed Death Assay SOP). Details: concentration 4.99e-06 (unit not given; other assays of the set use mol/L).
Assay type: functional, organism-based
Set-up: scale not given: in the data most compounds retested in dose-response had high values

Point of comparison: `CC(C)N(C)CC(=O)NCc1ccccc1N1CCN(C)CC1`, “Percent Effect” value 43.49%. Against it:
- C[C@@H]1CN(C(=O)c2cc(Cn3ccc4ccccc43)[nH]n2)C[C@H](C)O1 — lower, -126.8%
- CC1CCCN(C(=O)Nc2cccc(CN3CCOC3=O)c2)C1 (stereo not drawn) — lower, -90.51%
- C[C@@H](O)CNC(=O)c1nc(Cc2c(Cl)cccc2Cl)no1 — lower, -61.62%
- COc1ccc(C(CC(=O)O)NC(=O)CCc2cccs2)cc1OC (stereo not drawn) — lower, -100.1%
- CN1CCC(N(Cc2ccncc2)Cc2nc3c(s2)CCCC3)CC1 — lower, 7.357%
- COc1ccc(F)cc1C(C)NC(=O)Cn1ccc(=O)n(C)c1=O (stereo not drawn) — lower, -164.7%
- COC1CCN(CCNC(=O)NC(C)c2ccc(F)c(F)c2)CC1 (stereo not drawn) — higher, 45.3%
- COC1CCN(CCNC(=O)NC(C)c2cccc(Cl)c2)CC1 (stereo not drawn) — lower, 23.1%
- COC1CCN(CCNC(=O)NCC(C)c2cccc(C)c2)CC1 (stereo not drawn) — higher, 54%
- N#Cc1cc(Cn2cnc(C3CCC3)cc2=O)ccc1F — lower, -42.13%
- Cc1cnn(CC2CN(Cc3nnc(C4CC4)n3C)CCO2)c1 (stereo not drawn) — lower, -158.8%
- CC(NCc1cn(CCC(N)=O)c2ccccc12)c1nncn1C (stereo not drawn) — lower, -188.2%
- Cc1ccc(C(C)NCc2cn(CCC(N)=O)c3ccccc23)cc1C (stereo not drawn) — higher, 82.29%
- CC(C)n1cnnc1CCNCc1cn(CCC(N)=O)c2ccccc12 — lower, -17.79%
- CN(C)C(=O)CN1CCc2ncnc(C3CC3)c2CC1 — lower, -29.69%
- COc1ncccc1NC(=O)NC(C)c1nncn1C (stereo not drawn) — lower, -34.42%
- CC(C)c1nn(C)c(N(C)C)c1CNCc1cccc2c1OCO2 — lower, 16.39%
- CC(C)C(CNCc1cccc2c1OCO2)N1CCOCC1 (stereo not drawn) — higher, 75.82%
- Cc1cnc(C(=O)NCC(c2ccc(C)o2)N2CCOCC2)cn1 (stereo not drawn) — lower, -124.5%
- c1csc(C(CNCc2cccc3c2OCO3)N2CCOCC2)c1 (stereo not drawn) — lower, 39.98%
- Cl.c1cc(CNCc2ccnc(N3CCOCC3)c2)c2c(c1)OCO2 — lower, -34.78%
- Cc1ccc(C(CNCc2cccc3c2OCO3)N2CCOCC2)o1 (stereo not drawn) — higher, 65.56%
- O=C(NCCn1cccn1)c1ccn(-c2cccc(F)c2)n1 — lower, -72.56%
- Cc1noc2nc(C3CC3)c(Cl)c(C(=O)O)c12 — lower, -135.9%
- Cc1ccc(N2CCC(C(=O)NC3CCc4nccn4C3)CC2)nc1 (stereo not drawn) — lower, -14.8%
- CC(C)[C@@H]1CN(C(=O)NCc2ccco2)C[C@H]1N(C)C — lower, -12.41%
- CC(C)[C@@H]1CN(C(=O)CN(C)Cc2ccccc2)C[C@H]1C(=O)O — lower, -22.97%
- CC(C)[C@@H]1CN(C(=O)C2(c3ccccc3)CCN(C)CC2)C[C@H]1N(C)C — higher, 83.06%
- CCCn1c(N2CCCC(C)C2)nc2c(C)nn(C)c2c1=O (stereo not drawn) — lower, -32.41%
- Cc1ncncc1C(=O)N1CCOC(c2nc(C(C)C)n[nH]2)C1 (stereo not drawn) — lower, -146.2%
- Cn1ncc(N2CCOC(CCNC(=O)CO)C2)cc1=O (stereo not drawn) — lower, -51.52%
- CC(=O)N1CCC2(CCN(C(=O)c3ccc(F)c(C(F)(F)F)c3)CC2)C1 — lower, -64.74%
- CN1CCCN(c2ccc(F)cc2CNC(=O)c2ccsc2)CC1 — higher, 59.32%
- O=C(NCc1cccnc1N1CCCC(O)C1)c1ccsc1 (stereo not drawn) — lower, -31.1%
- CCOCCCNC(=O)Cc1cccc(F)c1 — lower, -98.72%
- Cc1cc(=O)n(C)cc1NC(=O)Cc1cccc(F)c1 — lower, -34.19%
- CN1CCN(c2ccccc2CNC(=O)Cc2ccccc2F)CC1 — higher, 75.84%
- CN1CCN(c2ccccc2CNC(=O)Cc2cccc(F)c2)CC1 — higher, 77.21%
- Cc1ccc(C(=O)NCc2cc(F)ccc2N2CCCN(C)CC2)o1 — lower, 33.96%
- O=C(CN1CCS(=O)(=O)CC1)NCc1ccccc1F — lower, -87.27%
- Cc1cc(CNC(=O)NCc2ccccc2N2CCOCC2)no1 — lower, -32.16%
- CCc1ccccc1CNC(=O)CNCC(F)(F)F — lower, -137.2%
- CN1CCN(c2ccccc2CNC(=O)CSC(F)(F)F)CC1 — higher, 67.15%
- CC(=O)N1CCCN(C(=O)c2cnn(C(C)(C)C)c2C)CC1 — lower, -71.74%
- Cc1ccc(CNC(=O)C2CCNC(=O)C2)c(OCCC(C)C)c1 (stereo not drawn) — lower, -137.1%
- COc1nn(C)c2c1CCCN(C(=O)c1ccc3ccccc3n1)C2.O=C(O)C(F)(F)F — lower, -93.98%
- O=C(NCc1cc(=O)n2c(n1)CN(CC1CC1)CCC2)c1ccsc1.O=C(O)C(F)(F)F — lower, -77.99%
- Cc1cc(NS(=O)(=O)c2cccs2)ccc1-n1cccc1C(=O)O — lower, -24.74%
- CN1CCN(c2ccccc2NC(=O)NCCc2ccccc2)CC1 — higher, 83.6%
- CN1CCN(c2ccccc2NC(=O)NCCc2ccc(O)cc2)CC1 — lower, -22.54%
- CN1CCN(c2ccccc2NC(=O)NCC[S+](C)[O-])CC1 (stereo not drawn) — lower, -127.8%
- c1nc(N2CCc3[nH]cnc3C2)c2cc[nH]c2n1 — lower, -49.27%
